# Data reported in PubChem BioAssay.
# Activity calls are given as the source filed them. Unless noted, the rule behind the calls is not given here.
# Assays:
# [1] = compounds binding Alexa647 anti-His antibody – biochemical, small-molecule microarray, 635 nm fluorescence, artefact control for SMM control protein annotation, primary screen (AID 1128); conditions: higher = more signal;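 note: score merges feature fluorescence with signal-to-noise for each printed compound spot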
# [2] = tested on: Human papillomavirus type 1a E7 protein (residues 1-88); assay: HPV1a E7 small-molecule binders, primary screen, biochemical, small-molecule microarray, residues 1-88, 635 nm (AID 1129); conditions: small-molecule microarray binding, fluorescence 635 nm; higher = more signal
# [3] = biological target: Focal adhesion kinase 1 (Homo sapiens) (UniProt Q05397); assay: PTK2 protein binding on printed compound slides – biochemical, small-molecule microarray, 635/667 nm fluorescence, BSA, DTT, primary screen (AID 1130); conditions: 635 nm fluorescence, higher = more signal;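 note: composite of spot emission at 667 nm and signal to noise over triplicate slides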
# Chain of Focal adhesion kinase 1 (Homo sapiens) (Q05397 whole entry, looked up): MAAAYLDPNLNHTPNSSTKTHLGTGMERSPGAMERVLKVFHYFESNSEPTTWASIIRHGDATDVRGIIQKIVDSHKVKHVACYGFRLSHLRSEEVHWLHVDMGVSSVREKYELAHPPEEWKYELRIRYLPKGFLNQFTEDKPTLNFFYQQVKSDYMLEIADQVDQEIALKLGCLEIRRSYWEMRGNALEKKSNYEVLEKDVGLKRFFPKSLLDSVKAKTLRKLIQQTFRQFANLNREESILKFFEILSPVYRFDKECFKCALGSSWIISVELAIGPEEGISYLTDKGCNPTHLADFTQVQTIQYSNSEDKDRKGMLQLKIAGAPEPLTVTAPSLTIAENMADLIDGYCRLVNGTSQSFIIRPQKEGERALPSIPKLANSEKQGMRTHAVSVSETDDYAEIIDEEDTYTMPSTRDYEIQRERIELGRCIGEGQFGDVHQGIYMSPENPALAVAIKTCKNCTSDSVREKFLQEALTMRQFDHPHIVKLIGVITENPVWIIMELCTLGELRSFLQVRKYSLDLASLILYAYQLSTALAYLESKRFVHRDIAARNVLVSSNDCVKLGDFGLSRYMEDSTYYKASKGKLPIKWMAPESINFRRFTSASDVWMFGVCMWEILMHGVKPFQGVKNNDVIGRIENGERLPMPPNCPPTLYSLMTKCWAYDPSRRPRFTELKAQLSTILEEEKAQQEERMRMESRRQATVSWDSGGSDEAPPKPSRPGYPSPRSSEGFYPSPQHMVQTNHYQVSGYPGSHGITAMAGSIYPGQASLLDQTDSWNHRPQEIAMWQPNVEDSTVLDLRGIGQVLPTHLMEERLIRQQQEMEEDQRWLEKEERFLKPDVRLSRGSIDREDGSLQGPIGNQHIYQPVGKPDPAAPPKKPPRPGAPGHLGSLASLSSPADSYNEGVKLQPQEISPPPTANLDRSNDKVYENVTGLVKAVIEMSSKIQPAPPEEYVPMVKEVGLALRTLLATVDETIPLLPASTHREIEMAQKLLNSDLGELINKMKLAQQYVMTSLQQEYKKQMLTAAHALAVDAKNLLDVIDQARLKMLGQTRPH
# [4] = tested on: Fibrinogen (Alexa647-labelled); assay: Alexa647-fibrinogen binding to printed small molecules – biochemical, small-molecule microarray, 635/667 nm fluorescence, artefact control for SMM control-protein annotation, profiling panel (AID 1131); conditions: fibrinogen-A647 binding fluorescence, higher = more signal;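 note: z-score merges 667 nm fluorescence with per-spot signal-to-noise over triplicate slides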
# [5] = biological target: Follistatin (Homo sapiens) (UniProt P19883); assay: FST protein binding to printed compounds – biochemical, small-molecule microarray, 635/667 nm fluorescence, primary screen (AID 1132); conditions: 635 nm fluorescence, higher = more signal
# Chain of Follistatin (Homo sapiens) (P19883 whole entry, looked up): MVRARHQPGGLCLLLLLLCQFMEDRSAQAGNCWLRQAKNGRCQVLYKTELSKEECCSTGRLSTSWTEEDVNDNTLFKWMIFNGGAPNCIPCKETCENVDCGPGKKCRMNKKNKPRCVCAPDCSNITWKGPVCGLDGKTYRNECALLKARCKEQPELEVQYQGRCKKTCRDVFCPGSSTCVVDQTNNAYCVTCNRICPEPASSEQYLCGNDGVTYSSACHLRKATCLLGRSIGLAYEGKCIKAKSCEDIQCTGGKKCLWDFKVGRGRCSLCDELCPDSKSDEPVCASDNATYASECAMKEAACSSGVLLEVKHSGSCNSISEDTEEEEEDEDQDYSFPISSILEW
# [6] = biological target: Fibroblast growth factor 2 (Homo sapiens) (UniProt P09038); assay: basic fibroblast growth factor binding to printed compounds – biochemical, small-molecule microarray, 635/667 nm fluorescence, primary screen (AID 1133); conditions: FGF2, fluorescence 635/667, higher = more signal
# Chain of Fibroblast growth factor 2 (Homo sapiens) (P09038 whole entry, looked up): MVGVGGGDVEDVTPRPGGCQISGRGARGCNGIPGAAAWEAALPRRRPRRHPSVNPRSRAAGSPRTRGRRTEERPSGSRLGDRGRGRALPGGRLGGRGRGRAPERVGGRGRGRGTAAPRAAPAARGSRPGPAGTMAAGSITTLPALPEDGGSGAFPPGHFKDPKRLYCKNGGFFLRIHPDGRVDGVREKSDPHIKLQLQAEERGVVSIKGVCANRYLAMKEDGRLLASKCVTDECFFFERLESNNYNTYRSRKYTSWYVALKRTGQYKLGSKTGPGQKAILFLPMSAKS
# [7] = JC-1 mitochondrial potential readout, lung cancer cells – cell-based, A549, JC-1 fluorescence, basal, 24 h, 100 nL, profiling panel (AID 1138); conditions: higher = more signal;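 note: A549 lung adenocarcinoma cells under basal conditions with no added stimulus; test concentration not given here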
# Lefty1 = Lefty1 protein binding to printed compounds – biochemical, small-molecule microarray, 635/667 nm fluorescence, primary screen (AID 1139); conditions: fluorescence 635/667, higher = more signal
# [8] = tested on: wheat germ agglutinin (Triticum aestivum), Alexa647-labelled; assay: Alexa647-WGA lectin binding to printed small molecules – biochemical, small-molecule microarray, 635/667 nm fluorescence, artefact control for SMM control-protein annotation, profiling panel (AID 1140); conditions: WGA-A647 binding, 635 nm fluorescence, higher = more signal;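 note: score merges 667 nm feature emission with signal to noise over triplicate slides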
# [9] = biological target: Luciferin 4-monooxygenase (Photinus pyralis) (UniProt P08659); assay: inhibition of purified Photinus pyralis luciferase – biochemical, luminescence, purified enzyme, 2006 set, primary screen (AID 1141); conditions: purified firefly luciferase, SteadyGlo luminescence, 30 min; higher = more signal, called active from +8 up or from −8 down;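 note: cell-free assay with purified firefly luciferase at 100 ng per well in PBS; test concentration not given here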
# Chain of Luciferin 4-monooxygenase (Photinus pyralis) (P08659 whole entry, looked up): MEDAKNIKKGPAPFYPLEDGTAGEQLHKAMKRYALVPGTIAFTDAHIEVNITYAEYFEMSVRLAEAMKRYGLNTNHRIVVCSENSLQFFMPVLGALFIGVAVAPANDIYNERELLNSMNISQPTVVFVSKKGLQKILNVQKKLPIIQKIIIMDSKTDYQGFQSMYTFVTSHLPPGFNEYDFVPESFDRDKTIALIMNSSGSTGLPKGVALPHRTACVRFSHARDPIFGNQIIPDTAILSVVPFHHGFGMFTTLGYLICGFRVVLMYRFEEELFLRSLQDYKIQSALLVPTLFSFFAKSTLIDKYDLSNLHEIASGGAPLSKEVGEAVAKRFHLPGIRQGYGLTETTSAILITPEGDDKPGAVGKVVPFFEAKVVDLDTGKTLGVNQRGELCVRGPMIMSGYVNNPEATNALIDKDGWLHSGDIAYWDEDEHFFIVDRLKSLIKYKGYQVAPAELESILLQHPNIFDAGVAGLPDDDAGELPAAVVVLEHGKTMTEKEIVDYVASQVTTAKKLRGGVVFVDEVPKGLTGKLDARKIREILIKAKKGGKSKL
# [10] = tested on: Wnt5a (protein binding on small-molecule microarray); assay: small molecules binding Wnt5a protein – biophysical, small-molecule microarray, 635/667 nm fluorescence, primary screen (AID 1142); conditions: 635 nm fluorescence, higher = more signal;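 note: fluorescence read at 667 nm with signal to noise per printed feature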
# [11] = ATP-based viability of Huh7 replicon cells – cell-based, CellTiter-Glo luminescence, basal, 48 h, cytotoxicity control for HCV replication inhibitor project, primary screen (AID 1143); conditions: higher = more signal, called active from +8 up or from −8 down;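 note: Huh7 hepatoma cells carrying a hepatitis C replication reporter with no stimulus; test concentration not given here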
# [12] = Pseudomonas biofilm growth suppression – PAO1 strain, BacTiter-Glo luminescence, LB-PBS, primary screen (AID 1144); conditions: P. aeruginosa PAO1 biofilm, 12 h, higher = more signal
# [13] = basal CRE-LacZ reporter activity in PC12 – cell-based, unstimulated, primary screen (AID 1145); conditions: no forskolin, luminescence, 4.5 h, higher = more signal, called active from +8 up or from −8 down
# [14] = forskolin-driven CRE-LacZ activity in PC12 – cell-based, CRE-LacZ reporter, forskolin-stimulated, primary screen (AID 1146); conditions: luminescence, 4.5 h, higher = more signal, called active from +8 up or from −8 down;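 note: PC12 cells with 6xCRE LacZ reporter stimulated by forskolin 10 µM; beta-galactosidase reporter signal reflecting CREB driven transcription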
# [15] = biological target: Streptavidin (Streptomyces avidinii) (UniProt P22629); assay: compounds binding control protein streptavidin – biophysical, small-molecule microarray, 635/667 nm fluorescence, artefact control for SMM compound annotation, primary screen (AID 1147); conditions: higher = more signal;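 note: signal reflects streptavidin binding to arrayed compounds as a control protein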
# Chain of Streptavidin (Streptomyces avidinii) (P22629 whole entry, looked up): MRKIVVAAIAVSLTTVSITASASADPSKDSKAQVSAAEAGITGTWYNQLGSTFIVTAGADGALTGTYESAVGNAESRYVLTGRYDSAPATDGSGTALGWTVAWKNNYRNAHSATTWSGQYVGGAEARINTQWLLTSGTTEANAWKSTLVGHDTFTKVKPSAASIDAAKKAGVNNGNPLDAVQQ
# [16] = probe aInhba binding on compound microarray – biochemical, small-molecule microarray, 635/667 nm fluorescence, primary screen (AID 1148); conditions: higher = more signal;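 note: score merges 667nm spot fluorescence with signal-to-noise for antibody binding to printed compounds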
# Torsin-1A (Homo sapiens) [17] = biological target: Torsin-1A (Homo sapiens) (UniProt O14656); assay: TOR1A wild-type binding on microarray – cell lysate, small-molecule microarray, lysate, 635/667 nm, primary screen (AID 1149); conditions: COS7 hTOR1A-WT lysate, 635 nm fluorescence, higher = more signal
# Chain of Torsin-1A (Homo sapiens) (O14656 whole entry, looked up): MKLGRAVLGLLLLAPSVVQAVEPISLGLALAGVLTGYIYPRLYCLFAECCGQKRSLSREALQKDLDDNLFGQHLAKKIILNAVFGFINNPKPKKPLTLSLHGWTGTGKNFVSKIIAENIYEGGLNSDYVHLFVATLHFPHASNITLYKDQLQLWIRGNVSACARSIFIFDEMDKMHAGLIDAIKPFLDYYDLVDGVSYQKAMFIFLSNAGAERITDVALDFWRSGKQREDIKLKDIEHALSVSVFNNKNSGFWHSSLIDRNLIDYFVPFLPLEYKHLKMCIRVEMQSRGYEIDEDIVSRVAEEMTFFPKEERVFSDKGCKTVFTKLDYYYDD
# Torsin-1A (Homo sapiens) [18] = biological target: Torsin-1A (Homo sapiens) (UniProt O14656); assay: torsin A mutant lysate binding on microarrays – cell lysate, small-molecule microarray, COS7 lysate, 635/667 nm fluorescence, primary screen (AID 1150); conditions: COS7 hTOR1A mutant lysate, 635 nm fluorescence, higher = more signal;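 note: score pools 667 nm emission and signal to noise measuring lysate protein binding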
# [19] = tested on: Sonic hedgehog protein (Shh); assay: Sonic hedgehog microarray binding compounds – biochemical, small-molecule microarray, 635/667 nm fluorescence, primary screen (AID 1151); conditions: 635 nm fluorescence, higher = more signal;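 note: Shh protein binding to compounds spotted on small-molecule microarray slides; score combines spot fluorescence intensity with signal-to-noise across triplicate slides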
Structure (SMILES),composite z-score [1],composite z-score [2],composite z-score [3],composite z-score [4],composite z-score [5],composite z-score [6],z-score [7],composite z-score (Lefty1),composite z-score [8],z-score [9],composite z-score [10],z-score [11],z-score [12],z-score [13],z-score [14],composite z-score [15],composite z-score [16],composite z-score (Torsin-1A (Homo sapiens) [17]),composite z-score (Torsin-1A (Homo sapiens) [18]),composite z-score [19]
C[C@@H]1NC(=O)[C@@]23C(=O)N[C@@H](Cc4ccccc4)C2[C@H](C)[C@@]2(C)O[C@H]2C3/C=C/C/C=C\CNC(=O)[C@@H]2CCCN2C1=O (stereo not given in full),0.104,-0.715,-0.178,-1.12,0.148,-0.197,0.0238,0.0216,-0.628,0.0545 (inactive),-0.0872,-0.0642 (inactive),-0.426 (inactive),-0.687 (inactive),-0.226 (inactive),-0.591,-0.159,0.271,-0.127,0.44
O=C1OCCC=C[C@H]2OC34C=CCN(Cn5nnc6ccccc65)C(=O)[C@H]3N(CCCCCCO)C(=O)[C@@H]4C12 (stereo not given in full),-0.832,-0.48,-0.235,-0.907,-1.29,-1.24,0.324,-1.28,-1.07,-0.718 (inactive),-0.512,0.523 (inactive),0.863 (inactive),0.191 (inactive),0.0417 (inactive),-1.12,-0.561,-0.103,-0.0648,-0.643
Cc1ccc(S[C@]2(C(=O)NCC(F)(F)F)CC(=O)N(Cc3ccccc3C(F)(F)F)[C@@H]2c2ccc(CO)cc2I)cc1,-0.227,-0.727,-0.604,-0.992,-0.638,-1.08,1.17,-0.745,-0.154,0.84 (inactive),-0.0722,-1.26 (inactive),-0.235 (inactive),-0.671 (inactive),0.622 (inactive),-0.619,-0.024,-2.42,-1.67,-0.402
CC(C)(C)N1CC=CC23O[C@@H]4C=CCCOC(=O)C4[C@H]2C(=O)N(CCO)[C@@H]3C1=O (stereo not given in full),-0.513,-0.991,-0.541,0.0853,-0.607,0.23,-0.845,-0.551,-0.0465,0.0324 (inactive),-0.323,0.297 (inactive),-0.249 (inactive),-1.44 (inactive),-0.443 (inactive),-0.485,-0.237,-0.102,-0.664,1.09
C=C(C)[C@@H]1CC=C(C(O)C2C=CC3C(=O)N(c4ccccc4)C(=O)C3N2Nc2ccccc2F)CC1 (stereo not given in full),0.282,1.27,1.12,0.987,1.11,0.0538,-0.568,0.531,1.27,-0.809 (inactive),0.29,0.581 (inactive),-0.887 (inactive),0.24 (inactive),0.493 (inactive),1.31,0.153,0.0552,0.77,0.27
CC(CO)N1C(=O)[C@@H]2[C@H]3C(=O)OCC=C[C@H]3OC23C=CCN(C(C)(C)C)C(=O)[C@@H]13 (stereo not given in full),-1.15,-0.833,-0.367,-0.591,-0.187,-0.0701,-0.28,-0.114,-0.104,-0.069 (inactive),-0.329,-0.304 (inactive),1.15 (inactive),-0.354 (inactive),-0.304 (inactive),0.769,-0.154,-1.5,-0.163,-0.405
COC(=O)[C@@]1(Cc2ccc(F)cc2)[C@H]2c3cc(C(=O)N(C)C)n(Cc4cc(F)cc5c4OCOC5)c3C[C@H]2CN1C(=O)c1ccccc1,1.06,1.19,1.5,1,1.04,-0.0284,-0.915,0.444,1.06,-0.724 (inactive),0.462,-3.74 (inactive),0.258 (inactive),0.397 (inactive),-0.201 (inactive),1.15,0.115,0.141,0.702,0.3
CN1C(=O)C2C=CC(C(O)COCc3ccccc3)N(N(c3ccccc3)c3ccccc3)C2C1=O (stereo not given),0.087,1.19,0.75,0.56,0.265,-0.483,1.12,0.216,0.508,-1.06 (inactive),0.124,-0.423 (inactive),-0.761 (inactive),-0.326 (inactive),-0.637 (inactive),0.369,0.0464,0.346,0.231,-0.386
O=C1OCC=C[C@H]2OC34C=CCN(Cc5ccccc5)C(=O)[C@H]3N(CCCCCCO)C(=O)[C@@H]4[C@@H]12 (stereo not given in full),1.29,-0.0134,0.879,-1.25,-0.562,-0.292,0.0814,-0.128,0.206,-3.54 (inactive),-0.495,-0.203 (inactive),-0.955 (inactive),-1.18 (inactive),-0.185 (inactive),-0.447,-0.238,1.6,1.29,-0.289
COc1ccc(C#Cc2ccc3c(c2)[C@]2(C(=O)N3)[C@H](c3ccc(O)cc3)N3[C@H](c4ccccc4)[C@H](c4ccccc4)OC(=O)[C@H]3[C@@H]2C(=O)O)cc1,2.03,1.06,0.324,0.457,0.127,-0.218,-2.05,-0.211,-0.178,-1.37 (inactive),0.136,-4.66 (inactive),-1.04 (inactive),0.478 (inactive),-0.478 (inactive),0.942,0.11,0.0897,0.721,0.248
